# Measured values taken from PubChem BioAssay AID1851 (National Center for Advancing Translational Sciences (NCATS), 2009).
# About 2,600 (16%) of roughly 16,000 compounds were called active. Roughly 20% stayed inconclusive and do not appear here. Not all results are given here. A number with no mark means an inactive call. Calls follow the shape of the dose curve; as a rule, active = well fitted curve in the direction sought with a large enough effect; inconclusive = small, poorly fitted or top-dose-only effect, or effect the other way; inactive = no such curve, though single readings can be large or run the other way.
# Biological target: Cytochrome P450 2D6 (Homo sapiens) (UniProt P10635)
# Sequence (P10635 whole entry, looked up): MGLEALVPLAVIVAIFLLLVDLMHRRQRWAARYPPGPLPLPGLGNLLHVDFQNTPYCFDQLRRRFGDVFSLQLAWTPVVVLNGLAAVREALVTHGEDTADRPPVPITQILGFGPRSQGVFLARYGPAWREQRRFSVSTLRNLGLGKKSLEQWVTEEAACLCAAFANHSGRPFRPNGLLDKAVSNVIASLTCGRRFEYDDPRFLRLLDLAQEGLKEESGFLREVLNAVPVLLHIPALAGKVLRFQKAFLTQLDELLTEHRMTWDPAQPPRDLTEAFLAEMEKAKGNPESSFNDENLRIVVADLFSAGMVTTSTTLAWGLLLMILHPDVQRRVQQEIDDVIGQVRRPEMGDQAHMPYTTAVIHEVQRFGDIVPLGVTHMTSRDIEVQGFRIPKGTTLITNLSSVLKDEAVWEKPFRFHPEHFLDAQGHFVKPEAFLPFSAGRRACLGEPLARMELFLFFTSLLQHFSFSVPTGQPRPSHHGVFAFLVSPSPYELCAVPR
# Assay: Cytochrome panel assay with activity outcomes
# Conditions: recombinant CYP, pro-luciferin dealkylation, luminescence, p450-cyp2d6; series mostly up to 57.1 µM; activity, negative = inhibition: at the top concentration
# % is scaled to controls: 0 for no effect and ±100 for the full control effect.
Structure (SMILES),"activity, negative = inhibition",AC50
COc1ccc(CCN=CC2=C(O)CC(C)(C)CC2=O)cc1,-0.143% (inactive),–
CCC1NC(=S)N(C2CCCCC2)C1=O (centres undefined),1.35% (inactive),–
CCOC(=O)c1ccc(N)cc1,-7.44% [at 25.6 µM],–
Clc1ccc(COn2c(-c3ccccc3)nc3ccccc32)cc1,–,15.8 µM (active)
CCOc1ccc(Cl)cc1CNCCNCCO,–,11.2 µM (active)
CCCNC(=O)OC[C@@H]1O[C@H](CCO/N=C\C[C@H]2C=C[C@H](OC(C)=O)[C@@H](COC(C)=O)O2)C=C[C@@H]1Oc1ccc(OC)cc1,-15.6% [at 11.4 µM],–
CCOC(=O)c1nc2sc(C)c(C)c2c(=O)[nH]1,6.61% (inactive),–
COc1cccc(Nc2ncc3nc(CCc4ccccc4)c(=O)n(Cc4cccs4)c3n2)c1,-5.85% (inactive),–
Cc1cc(NC(=O)c2cc(C(C)C)on2)no1,20.3% (inactive),–
CC(=O)OCC(=O)[C@]12OC(C)(C)O[C@@H]1C[C@H]1[C@H]3CC=C4C[C@@H](O)CC[C@]4(C)[C@H]3CC[C@]12C,25.3% [at 11.4 µM],–
CC(=O)Nc1ccnc(-c2cccnc2)n1,-2.93% (inactive),–
CCn1c2ccccc2c2cc(N=C3SC(CC(=O)Nc4ccccc4OC)C(=O)N3C)ccc21 (centres undefined),-2.34% (inactive),–
O=C(NCCOc1nc(N2CCOCC2)nc(N2CCOCC2)n1)Nc1ccccc1,6.07% (inactive),–
CC(=O)Nc1ccc(NC(=O)CSc2nnc(-c3ccccc3)n2Cc2ccc3c(c2)OCO3)cc1,–,12.6 µM (active)
O=C(NCCOC12CC3CC(CC(C3)C1)C2)c1cccc(Br)c1,-72.8% (inactive),–
Cc1c(Br)cc(C(=O)NC2CCCCC2)c(C)c1C,-8.72% (inactive),–
O=[N+]([O-])c1cccc(-c2nc(-c3ccncc3)no2)c1,-23.6% (inactive),–
COc1ncc2nc(-c3cc(F)cc(F)c3)c(=O)n(CCC#N)c2n1,-10.6% (inactive),–
COCCn1c(=S)[nH]c2cc(C(=O)NC(C)C)ccc2c1=O,18.7% (inactive),–
CN1CCC(=C2c3ccccc3Sc3ccccc32)CC1,–,3.98 µM (active)
COc1ccc(CCNC(=O)c2ccc3c(=O)n(Cc4ccco4)c(=S)[nH]c3c2)cc1OC,-1.94% (inactive),–
Cc1ccc(C)c(S(=O)(=O)NCc2ccc(C(=O)N3CCC(Cc4ccccc4)CC3)cc2)c1,-14.3% (inactive),–
Nc1nc(SCC(=O)O)[nH]c(=O)c1N,11% [at 11.4 µM],–
Cc1ccc(C(=O)N/N=C\c2cccn2C)cn1,23.5% (inactive),–
c1csc(CNc2ncnc3ccc(-c4ccoc4)cc23)c1,–,15.8 µM (active)

Structure (SMILES),"activity, negative = inhibition",AC50
COC(=O)[C@@H]1O[C@@H](c2c(OC)c(OC)c(C)c(OC)c2OC)[C@H](C)[C@@H](O)[C@@H]1C,15.2% [at 11.4 µM],–
O=C(O)c1ccc(NCc2nc3cc4ccccc4cc3[nH]2)cc1,3.49% [at 11.4 µM],–
CN(C)c1ncc2nc(CCc3ccccc3)c(=O)n(CCC#N)c2n1,–,2.51 µM (active)
O=C1c2ccc3c4c(ccc(c24)C(=O)N1c1ccc2ccccc2c1)CC3,-2.14% (inactive),–
O=C1N=C(N2CCOCC2)S/C1=C/c1cccs1,-3.07% (inactive),–
CC(=O)N1CCC2(CCCN(c3ccccc3)C2)CC1,-9.94% (inactive),–
CC(=O)NCCNc1nc(-c2ccccc2Cl)nc2ccccc12,–,12.6 µM (active)
O=C1C2C3c4ccccc4C(c4ccccc43)C2C(=O)N1c1nc(-c2ccccc2)cs1 (centres undefined),15% (inactive),–
CN(Cc1ccco1)c1ncnc2ccc(-c3ccc4c(c3)OCO4)cc12,–,1.58 µM (active)
COc1cccc(C(=O)N(C)c2nnc(-c3ccncc3)s2)c1,–,2 µM (active)
C/C(=C/C(=O)NCc1ccccc1)C(=O)O,-22.1% (inactive),–
CCN(CC)C(=O)CCNS(=O)(=O)c1ccc(C)cc1,23.4% (inactive),–
COc1ccc(Nc2ncc3c(n2)CC(c2ccc(C)cc2)CC3=O)cc1 (centres undefined),-9.28% (inactive),–
O=C(Nc1ccc(C(=O)Nc2ccc(C(=O)Nc3ccc(S(=O)(=O)O)c4cc(S(=O)(=O)O)cc(S(=O)(=O)O)c34)cc2)cc1)Nc1ccc(C(=O)Nc2ccc(C(=O)Nc3ccc(S(=O)(=O)O)c4cc(S(=O)(=O)O)cc(S(=O)(=O)O)c34)cc2)cc1,6.42% (inactive),–
O=C(NN1C(=O)c2ccccc2C1=O)C1CCCCC1,-6.28% (inactive),–
CC1=NNC(=S)NCCCN2CCN(CCCNC(=S)NN=C(C)C=NNC(=S)NCCCN3CCN(CCCNC(=S)NN=C1)CC3)CC2,-0.261% [at 11.4 µM],–
CC(C)c1cccc2nc3c(c(C(C)(C)C)c12)Cn1c-3cccc1=O,-17.1% (inactive),–
COC(=O)c1ccc(-n2cncn2)c(F)c1,-6.15% (inactive),–
COc1ccc(CN2CN=C(Nc3nc4ccccc4s3)NC2)cc1,–,7.94 µM (active)
O=C(Oc1ccc2ccccc2c1Br)N1CCCCCC1,-20.5% (inactive),–
Cc1nc2cc(NC(=O)CSc3nc4c(C)cccc4cc3C#N)ccc2s1,-18.2% (inactive),–
Cc1nc(/N=C(\N)Nc2ccccc2)nc2ccccc12,-12.1% (inactive),–
O=c1c(Cl)c(N2CCN(S(=O)(=O)c3ccc(F)cc3)CC2)cnn1-c1cccc(Cl)c1,0.0421% (inactive),–
CC(C)Oc1ccc(C2CC(=O)NC3=C2C(=O)CCC3)cc1 (centres undefined),-8.75% (inactive),–
